This is an account of results in PubChem BioAssay (NCATS).

Values joined by “and” are separate entries in the source; they are usually repeats but may differ in a detail not shown here. Equal values may be shown once. Unmarked numbers belong to inactive results. Records with an inconclusive call do not appear. Active and inactive are the calls of the source. The call rests on the fitted dose curve; in most records, active means well fitted curve in the direction sought with a large enough effect; inconclusive means small, poorly fitted or top-dose-only effect, or another doubt; inactive means no such curve, though single readings can be large; an effect the other way counts as inactive or inconclusive.

For assay [1], the target named is Cytochrome P450 2C9 (Homo sapiens) (UniProt P11712). The experiment in a line: qHTS Assay for Inhibitors and Substrates of Cytochrome P450 2C9 (AID 883). Further: nearly all actives have a fitted effect of over 60% in size. The procedure, abridged:
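A luminogenic readout tracked human CYP2C9 (10nM) converting deoxyluciferin (100uM, at KM) in 25mM KPO4 during 60 min at 37C with regenerated NADPH. Values normalized to 57uM sulphaphenazole as complete inhibition.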
(qHTS replaces the single test concentration by a dilution series.)

The target of assay [2] is Cytochrome P450 3A4 (Homo sapiens) (UniProt P08684). The experiment in a line: qHTS Assay for Activators of Cytochrome P450 3A4 (AID 885). Further: nearly all actives have a fitted effect of over 65% in size. In a few lines: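 Using 20nM recombinant human CYP3A4 in potassium phosphate (200mM), substrate Luciferin-PPXE at 25uM, luminescent luciferin detection followed a 60-min RT NADPH reaction; data scaled to 57 uM ketoconazole.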
Chain of Cytochrome P450 3A4 (Homo sapiens) (P08684 whole entry, looked up): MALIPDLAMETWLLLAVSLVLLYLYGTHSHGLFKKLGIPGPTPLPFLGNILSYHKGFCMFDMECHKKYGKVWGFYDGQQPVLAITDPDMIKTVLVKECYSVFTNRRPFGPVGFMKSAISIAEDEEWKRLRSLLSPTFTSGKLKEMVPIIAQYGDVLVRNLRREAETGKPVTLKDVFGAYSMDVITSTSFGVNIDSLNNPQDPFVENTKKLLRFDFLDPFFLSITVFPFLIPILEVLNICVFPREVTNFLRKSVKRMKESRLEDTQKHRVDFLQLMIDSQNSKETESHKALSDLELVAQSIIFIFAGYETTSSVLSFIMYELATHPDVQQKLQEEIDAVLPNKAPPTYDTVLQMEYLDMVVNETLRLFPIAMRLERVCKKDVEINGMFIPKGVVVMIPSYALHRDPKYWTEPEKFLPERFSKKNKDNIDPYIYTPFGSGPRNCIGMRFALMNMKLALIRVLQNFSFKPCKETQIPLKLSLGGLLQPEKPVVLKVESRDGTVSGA
Assay [3] concerns the target Cytochrome P450 2D6 (Homo sapiens) (UniProt P10635). Kind of assay: qHTS Assay for Inhibitors and Substrates of Cytochrome P450 2D6 (AID 891). Further: nearly all actives have a fitted effect of over 60% in size. In a few lines:
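Luminescent read-out of luciferin formed by 5 nM human CYP2D6 demethylating 30 uM Luciferin-ME EGE (Km level) over 60 min at room temperature after NADPH regeneration addition. Data normalized to full inhibition by 1.43 uM quinidine.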

Assay [4] addresses Cytochrome P450 2C19 (Homo sapiens) (UniProt P33261). Kind of assay: qHTS Assay for Inhibitors and Substrates of Cytochrome P450 2C19 (AID 899). Further: nearly all actives have a fitted effect of over 60% in size. In a few lines: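 NADPH-dependent conversion of Luciferin-H EGE (10uM, at KM) by 5nM enzyme in 50mM KPO4, 60 min at 37C following 10 min compound preincubation. Stopped with luciferin detection buffer; luminescence read after 20 min.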
Potency means the concentration at half of the fitted maximal effect.

Chain of Cytochrome P450 2C19 (Homo sapiens) (P33261 whole entry, looked up): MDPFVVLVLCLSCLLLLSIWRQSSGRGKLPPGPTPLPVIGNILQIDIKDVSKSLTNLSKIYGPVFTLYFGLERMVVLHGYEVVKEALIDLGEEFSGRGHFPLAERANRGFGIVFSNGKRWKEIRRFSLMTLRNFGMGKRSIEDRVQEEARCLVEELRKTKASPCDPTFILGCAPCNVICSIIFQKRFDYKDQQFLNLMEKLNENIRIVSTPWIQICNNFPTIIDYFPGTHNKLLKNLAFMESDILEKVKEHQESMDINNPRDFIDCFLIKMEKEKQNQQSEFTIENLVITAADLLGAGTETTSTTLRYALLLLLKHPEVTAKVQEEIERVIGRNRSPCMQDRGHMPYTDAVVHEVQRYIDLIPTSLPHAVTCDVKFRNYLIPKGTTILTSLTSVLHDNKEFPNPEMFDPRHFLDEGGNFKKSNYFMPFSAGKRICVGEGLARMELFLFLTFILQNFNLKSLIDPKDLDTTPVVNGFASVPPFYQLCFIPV
Chain of Cytochrome P450 2D6 (Homo sapiens) (P10635 whole entry, looked up): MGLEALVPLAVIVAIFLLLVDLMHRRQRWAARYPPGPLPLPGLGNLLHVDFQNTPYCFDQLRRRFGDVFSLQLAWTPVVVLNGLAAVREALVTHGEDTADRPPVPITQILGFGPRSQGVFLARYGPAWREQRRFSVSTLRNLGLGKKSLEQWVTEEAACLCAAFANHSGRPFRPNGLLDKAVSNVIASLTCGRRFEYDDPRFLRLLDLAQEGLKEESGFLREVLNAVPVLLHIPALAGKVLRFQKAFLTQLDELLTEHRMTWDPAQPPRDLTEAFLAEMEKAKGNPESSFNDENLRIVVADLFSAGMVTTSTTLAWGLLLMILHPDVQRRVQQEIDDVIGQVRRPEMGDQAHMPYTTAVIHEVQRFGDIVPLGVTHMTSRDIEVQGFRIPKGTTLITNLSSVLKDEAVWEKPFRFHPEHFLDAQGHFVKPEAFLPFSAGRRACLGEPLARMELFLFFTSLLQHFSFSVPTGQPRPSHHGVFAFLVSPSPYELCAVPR
Chain of Cytochrome P450 2C9 (Homo sapiens) (P11712 whole entry, looked up): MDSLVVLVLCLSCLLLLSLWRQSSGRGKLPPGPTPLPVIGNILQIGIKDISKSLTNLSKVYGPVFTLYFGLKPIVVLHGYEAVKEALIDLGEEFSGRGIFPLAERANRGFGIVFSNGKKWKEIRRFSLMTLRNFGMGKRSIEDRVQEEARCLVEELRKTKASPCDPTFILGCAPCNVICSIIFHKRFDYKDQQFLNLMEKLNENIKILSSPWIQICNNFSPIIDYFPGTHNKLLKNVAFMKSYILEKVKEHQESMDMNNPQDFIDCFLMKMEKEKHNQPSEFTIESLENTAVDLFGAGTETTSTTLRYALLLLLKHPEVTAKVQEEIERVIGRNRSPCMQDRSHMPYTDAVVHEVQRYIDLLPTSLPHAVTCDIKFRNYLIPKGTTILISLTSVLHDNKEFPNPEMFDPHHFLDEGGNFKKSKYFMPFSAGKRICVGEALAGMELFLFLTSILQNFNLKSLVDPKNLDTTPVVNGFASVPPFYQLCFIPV

`COC(=O)C1=C(C)N(Cc2ccccc2)[C@]23O[C@](C(=O)OC)(C(=O)N2C1c1ccccc1)C(C(=O)OC)=C3C(=O)OC` (stereo partly specified): the Potency result in assay [1] and in assay [3] was “inactive” throughout. Further, the activity change, positive = activation in assay [2] is -58% [at 11.4 µM]. In addition, the Potency in assay [4] was 1.58 µM (active).
With `COC(=O)NC(c1cccs1)C(C(C)=O)C(=O)OC` (stereo unspecified), the Potency result in assay [1] and in assay [3] was “inactive” throughout. The activity change, positive = activation in assay [2] is -34.2% [at 11.4 µM].
Consider `CCCCCCCC#Cc1ccccc1/C=N/S(=O)C(C)(C)C` (stereo unspecified), for which the Potency entry in assay [1], in assay [3] and in assay [4] was “inactive” throughout. Also, in assay [2], the activity change, positive = activation is -47.5% [at 11.4 µM].
In the case of `CC(C)CCN1CCc2nc(-c3ccccc3)c3c(c2C1)COC(C)C3` (stereo unspecified), the Potency result in assay [1], in assay [3] and in assay [4] was “inactive” each time. The activity change, positive = activation in assay [2] was -56% [at 11.4 µM].
For `COC(=O)C1=C(C)N(Cc2ccccc2)C2=C(C(C)=O)C[C@@](O)(C(=O)OC)C(=O)N2C1c1ccccc1` (stereo partly specified), the Potency entry in assay [1], in assay [3] and in assay [4] was “inactive” each time. The activity change, positive = activation in assay [2] was -45.3% [at 11.4 µM] and -48.2% [at 11.4 µM].
Regarding `COc1ccc(-c2nc3c(c4c2CC(C)OC4)CN(CCC(C)C)CC3)cc1` (stereo unspecified), the Potency result in assay [1], in assay [3] and in assay [4] was “inactive” each time. Moreover, the activity change, positive = activation in assay [2] was -50.4% [at 11.4 µM].
As for `C[C@@]12CCC3c4ccc(OC5C=CC(c6ccccc6)OC5CO)cc4CCC3C1CCC2=O` (stereo partly specified), the Potency result in assay [1], in assay [3] and in assay [4] was “inactive” throughout. In addition, the Potency in assay [2] is 3.16 µM (active).
In the case of `COC(=O)NC(c1ccccc1)C(C(=O)OC)C(=O)OC` (stereo unspecified), the Potency entry in assay [1] was “inactive”. Also, the activity change, positive = activation in assay [2] is -40.4% [at 11.4 µM]. The Potency in assay [3] is 0.0079 µM (active).
Consider `CC(=O)OCC1OC(C#CCC2CCCCC2)C=CC1OC(C)=O` (stereo unspecified), for which the Potency result in assay [1], in assay [3] and in assay [4] was “inactive” in each case. For the same molecule, in assay [2], the activity change, positive = activation is -56.3% [at 11.4 µM].
Consider `O=Cc1ccc(OC2C=CC(C#Cc3ccccc3)OC2CO)cc1` (stereo unspecified), for which the Potency in assay [1] is 2.51 µM (active). In assay [2], the activity change, positive = activation is -42% [at 11.4 µM].
As for `COCOc1cc(OC)ccc1C(=O)/C=C\c1ccc2c(c1)OCO2`, the Potency was 2.51 µM (active) in assay [1] and 3.98 µM (active) in assay [3]. Further, the activity change, positive = activation in assay [2] is -101% [at 11.4 µM].
The corresponding values for `CCC/C=C/C1C(=O)C2OC2C2(OCC(CC)(CC)CO2)C1CO` (stereo unspecified) are “inactive”, “inactive” and -53.3% [at 11.4 µM].
On to `COc1cccc(C2C(C)CCC3C(=O)N(C)C(C(C)C)C(=O)N32)c1` (stereo unspecified), for which the Potency result in assay [1], in assay [3] and in assay [4] was “inactive” in each case. Also, the activity change, positive = activation in assay [2] was -59.1% [at 11.4 µM].
As to `O=C1OC(C2=CCCCC2)=NC12CC2`, the Potency entry in assay [1], in assay [3] and in assay [4] was “inactive” each time. The activity change, positive = activation in assay [2] was -40.2% [at 11.4 µM].
Take `CCOC(=O)OCC1OC(c2ccccc2)C=CC1Oc1cccc(N(C)C)c1` (stereo unspecified): the Potency result in assay [1] and in assay [3] was “inactive” in each case. Moreover, the activity change, positive = activation in assay [2] is -50.1% [at 11.4 µM].
Take `C=C(C)C(O)/C=C/c1ccccc1OC` (stereo unspecified): the Potency entry in assay [1], in assay [3] and in assay [4] was “inactive” throughout. The activity change, positive = activation in assay [2] is -35.5% [at 11.4 µM].
On to `CC1CCC2C(=O)OC(Cc3ccccc3)CN2C1c1ccc(Br)cc1` (stereo unspecified), for which the Potency entry in assay [1] and in assay [3] was “inactive” throughout. Besides, the activity change, positive = activation in assay [2] was -52.5% [at 11.4 µM] and -47.1% [at 11.4 µM]. In addition, the Potency in assay [4] was 316 nM (active) and 3.16 µM (active).
For `CCCCCCC#CC1C=CC(Oc2ccc(C=O)cc2)C(CO)O1` (stereo unspecified), the Potency result in assay [1] and in assay [3] was “inactive” each time. Also, the activity change, positive = activation in assay [2] is -35.2% [at 11.4 µM]. Moreover, the Potency in assay [4] is 3.98 µM (active).
Regarding `COC(C1CCCCC1)C(C)C(OCc1cccc(Br)c1)C(C)CO` (stereo unspecified), the Potency entry in assay [1] and in assay [3] was “inactive” in each case. For the same molecule, the activity change, positive = activation in assay [2] is -47.3% [at 11.4 µM]. In assay [4], the Potency is 1.58 µM (active).
Turning to `CCN1C(C)=C(C(=O)OC)C(c2ccccc2)N2C(=O)[C@](O)(C(=O)OC)CC(C#N)=C12` (stereo partly specified), the Potency entry in assay [1], in assay [3] and in assay [4] was “inactive” each time. In addition, the activity change, positive = activation in assay [2] was -38.3% [at 11.4 µM].
Turning to `CCN1C(C)=C(C(=O)OC)C(c2ccccc2)N2C(=O)[C@@]3(C(=O)OC)O[C@@]12C1C(=O)CCCC13` (stereo partly specified), the Potency entry in assay [1], in assay [3] and in assay [4] was “inactive” in each case. The activity change, positive = activation in assay [2] was -36.9% [at 11.4 µM].
Turning to `COc1ccc(OC2C(O)COC2/C=C/C#Cc2ccccc2)cc1` (stereo unspecified), the Potency entry in assay [1], in assay [3] and in assay [4] was “inactive” in each case. The activity change, positive = activation in assay [2] is -57.7% [at 11.4 µM].
Consider `C/C=C/OC(=O)NC(c1cccc(C)c1)[C@@]1(C(=O)OCC)CCCC1=O` (stereo partly specified), for which the Potency entry in assay [1] and in assay [3] was “inactive” throughout. In assay [2], the activity change, positive = activation is -48.2% [at 11.4 µM]. Moreover, the Potency in assay [4] was 1 µM (active).
Turning to `CCCCCCC#CC1C=CC(OC(C)=O)C(COC(C)=O)O1` (stereo unspecified), the Potency entry in assay [1] is “inactive”. For the same molecule, in assay [2], the activity change, positive = activation is -57.5% [at 11.4 µM].
As for `CCCCC#CC1C=CC(Oc2cc(OC)c(OC)c(OC)c2)C(CO)O1` (stereo unspecified), the Potency result in assay [1], in assay [3] and in assay [4] was “inactive” each time. The activity change, positive = activation in assay [2] is -45% [at 11.4 µM].
